# Results taken from PubChem BioAssay (EPA / NIEHS).
# Where “and” joins values, the source holds several entries; their conditions need not be identical. Equal entries are not always repeated. Inconclusive results are not listed. Calls of active or inactive are those of the source. Rule for the calls, unless noted: active = hit-call score of the fitted dose curve at least 0.9, where 1 is the maximum; inconclusive = response in the unintended direction; inactive = score below 0.9.
# Tests used:
# DIO1 (gene 1733) = assay: CCTE_GLTED_hDIO1: CCTE's human Deiodinase 1 (DIO1) Inhibition Assay, Great Lakes Toxicology and Ecology Division (GLTED) Lab (AID 2283987);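 note: isolated human DIO1 enzyme in a cell-free setup rather than cells; enzyme activity read as free iodide liberated from substrate via Sandell-Kolthoff colorimetry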
# Method in brief: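 Cell-free hDIO1 assay, triplicate plates. Absorbance of the Sandell-Kolthoff reaction reports enzyme-liberated iodide; iodinated chemicals or nitrite, iron and thiocyanate may interfere.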
# [1] = molecular target: Nucleoli Translocation, AR (gene 367) (UniProt P10275); assay: UPITT_HCI_U2OS_AR_TIF2_Nucleoli_Antagonist: University of Pittsburgh U2OS Androgen Receptor-Transcriptional Intermediary Factor 2 (AR-TIF2) Antagonism High Content Imaging Assay for Nucleoli Translocation (AID 2283997)
# Method in brief: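 Measured quantity was AR-RFP fluorescence localized to nucleoli in engineered U2OS cells also bearing TIF2-GFP, acquired on automated high-content imagers. Primary testing used 20 uM compound; actives were confirmed in triplicate wells.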
# [2] = molecular target: Nucleoli Translocation, AR (gene 367) (UniProt P10275); assay: UPITT_HCI_U2OS_AR_TIF2_Nucleoli_Agonist: University of Pittsburgh U2OS Androgen Receptor-Transcriptional Intermediary Factor 2 (AR-TIF2) Agonism High Content Imaging Assay for Nucleoli Translocation (AID 2283998)
# Method in brief: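 Red-tagged human androgen receptor co-expressed with GFP-tagged TIF2 serves as the binding reporter. Primary testing used 20 uM final (0.2% DMSO); follow-up dose response covered 0.195 to 50 uM final (0.5% DMSO).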
# [3] = molecular target: Ratio of Nucleoli Translocation and Cytoplasm, AR (gene 367) (UniProt P10275); assay: UPITT_HCI_U2OS_AR_TIF2_Nucleoli_Cytoplasm_Ratio_Agonist: University of Pittsburgh U2OS Androgen Receptor-Transcriptional Intermediary Factor 2 (AR-TIF2) Agonism High Content Imaging Assay for Ratio of Nucleoli Translocation and Cytoplasm (AID 2284000);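 note: hits raise the red nucleolar to cytoplasm ratio above vehicle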
# Method in brief: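 Read-out first: nucleolar-to-cytoplasm ratio of red (AR-RFP) signal, quantified by high-content imaging in U2OS cells co-expressing TIF2-GFP. Activity is scored as signal increase over DMSO. Single-point screening used 20 uM final (0.2% DMSO).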
# [4] = CCTE_Harrill_HTTr_Viability_MCF7: CCTE's 6-hour Cell Viability Assessment for the High-Throughput Transcriptomics (HTTr) Platform, in MCF-7 cells cultured in DMEM + 10% fetal bovine serum, Harrill Lab (AID 2284010; active = hit-call score of the fitted dose curve at least 0.9, where 1 is the maximum; inactive = score below 0.9)
# Method in brief: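 Membrane integrity was scored by high-content imaging of propidium iodide dye exclusion after a 6 h exposure across an eight-point dilution series. Data were fitted bidirectionally relative to DMSO as negative control and baseline.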
# [5] = CCTE_Harrill_HTTr_CellCount_MCF7: CCTE's Cell Proliferation Assessment for the High-Throughput Transcriptomics (HTTr) Platform, Harrill Lab (AID 2284012);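 note: cells exposed to compound for six hours; intended direction is loss of nuclei count meaning fewer cells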
# Method in brief: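 MCF-7 cells were exposed for 6 h to an eight-point dilution series; Hoechst-labeled nuclei were counted by high content imaging. Curves were fitted bidirectionally against DMSO as negative control and baseline, with signal loss indicating reduced cell count.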
# [6] = molecular target: Ratio of Nucleoli Translocation and Cytoplasm, AR (gene 367) (UniProt P10275); assay: UPITT_HCI_U2OS_AR_TIF2_Nucleoli_Cytoplasm_Ratio_Antagonist: University of Pittsburgh U2OS Androgen Receptor-Transcriptional Intermediary Factor 2 (AR-TIF2) Antagonism High Content Imaging Assay for Ratio of Nucleoli Translocation and Cytoplasm (AID 2283999);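 note: antagonists lower the DHT-driven ratio of nucleolar to cytoplasmic red signal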
# Method in brief: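 U2OS cells expressing RFP-tagged human AR and GFP-tagged TIF2; compounds tested at 20 uM final (0.2% DMSO) in primary screen, 0.195–50 uM (0.5% DMSO) for concentration response. Readout: nucleolar-to-cytoplasmic red fluorescence ratio by high-content imaging, fitted relative to DHT.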
# [7] = TOX21_PR_LUC_Followup_Agonist_viability: Viability Assessment in the Tox21 HEK293 Progesterone Receptor (PR) Agonism Luciferase Follow-Up Assay (AID 2283941);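 note: loss of signal means cytotoxicity so actives lower viability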
# Method in brief: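 HEK293-PR-A-luc cells, pre-cultured 5 days in 10% charcoal-stripped FBS, were seeded at 3,000 cells/well, rested 5 h at 37C, then given compound in DMSO for 16 h at 37C. Cellular ATP was read by CellTiter-Glo luminescence; signal loss indicates cytotoxicity.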
# THRA (gene 7067) = THRA (gene 7067) (UniProt P10827); assay: TOX21_TRA_COA_Agonist_Followup_ratio: Tox21 Thyroid Hormone Receptor alpha Agonism through Coactivator Recruitment Follow-Up Assay, Ratio (AID 2283948; active = hit-call score of the fitted dose curve at least 0.9, where 1 is the maximum; inactive = score below 0.9)
# Method in brief: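 First, compound was incubated with 2.5 nM GST-TRα LBD in 0.10% BSA. Next, 200 nM fluorescein-SRC-2 and 2 nM Tb-anti-GST antibody were added. Finally, the 520:495 nm ratio was normalized to DMSO and T3 controls.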
# THRB (gene 7068) = THRB (gene 7068) (UniProt P10828); assay: TOX21_TRB_COA_Agonist_Followup_ratio: Tox21 Thyroid Hormone Receptor beta Agonism through Coactivator Recruitment Follow-Up Assay, Ratio (AID 2283963; active = hit-call score of the fitted dose curve at least 0.9, where 1 is the maximum; inactive = score below 0.9)
# Method in brief: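 Agonism is measured as coactivator recruitment in a purified-protein TR-FRET format, using GST-TRβ LBD at 5.0 nM, fluorescein-SRC-2 peptide at 200 nM and Tb-labeled anti-GST antibody at 2 nM. Values are 520:495 nm ratios relative to DMSO (0%) and T3 (100%).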
# [8] = molecular target: Retinoic acid receptor RXR-alpha (Homo sapiens) (UniProt P19793); assay: TOX21_TR_RXR_BLA_Agonist_Followup_ratio: Tox21 Thyroid Hormone Receptor beta Retinoid X Receptor alpha (RXRa) Agonism Beta-lactamase (BLA) Follow-Up Assay, Ratio (AID 2283968)
# Method in brief: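 RXRa-UAS-bla HEK293T cells (GAL4 beta-lactamase reporter) were treated with compounds at 11 concentrations in triplicate for 16 h at 37C/5% CO2, then loaded with CCF4-AM substrate for 2 h at room temperature; activity is the 460:530 nm ratio versus DMSO baseline.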
# [9] = TOX21_TR_RXR_BLA_Agonist_Followup_viability: Viability Assessment in the Tox21 Thyroid Hormone Receptor beta Retinoid X Receptor alpha (RXRa) Agonism Beta-lactamase (BLA) Follow-Up Assay (AID 2283970)
# Method in brief: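 RXRa-UAS-bla HEK293T cells seeded at 2,500/well in phenol red-free DMEM with 2% charcoal-stripped FBS, exposed to compound 16h at 37C/5% CO2 in qHTS. Viability read by CellTiter-Glo ATP luminescence; bidirectional fitting against DMSO baseline, signal loss indicating cytotoxicity.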
# Chain of Nucleoli Translocation, AR (gene 367) (P10275 whole entry, looked up): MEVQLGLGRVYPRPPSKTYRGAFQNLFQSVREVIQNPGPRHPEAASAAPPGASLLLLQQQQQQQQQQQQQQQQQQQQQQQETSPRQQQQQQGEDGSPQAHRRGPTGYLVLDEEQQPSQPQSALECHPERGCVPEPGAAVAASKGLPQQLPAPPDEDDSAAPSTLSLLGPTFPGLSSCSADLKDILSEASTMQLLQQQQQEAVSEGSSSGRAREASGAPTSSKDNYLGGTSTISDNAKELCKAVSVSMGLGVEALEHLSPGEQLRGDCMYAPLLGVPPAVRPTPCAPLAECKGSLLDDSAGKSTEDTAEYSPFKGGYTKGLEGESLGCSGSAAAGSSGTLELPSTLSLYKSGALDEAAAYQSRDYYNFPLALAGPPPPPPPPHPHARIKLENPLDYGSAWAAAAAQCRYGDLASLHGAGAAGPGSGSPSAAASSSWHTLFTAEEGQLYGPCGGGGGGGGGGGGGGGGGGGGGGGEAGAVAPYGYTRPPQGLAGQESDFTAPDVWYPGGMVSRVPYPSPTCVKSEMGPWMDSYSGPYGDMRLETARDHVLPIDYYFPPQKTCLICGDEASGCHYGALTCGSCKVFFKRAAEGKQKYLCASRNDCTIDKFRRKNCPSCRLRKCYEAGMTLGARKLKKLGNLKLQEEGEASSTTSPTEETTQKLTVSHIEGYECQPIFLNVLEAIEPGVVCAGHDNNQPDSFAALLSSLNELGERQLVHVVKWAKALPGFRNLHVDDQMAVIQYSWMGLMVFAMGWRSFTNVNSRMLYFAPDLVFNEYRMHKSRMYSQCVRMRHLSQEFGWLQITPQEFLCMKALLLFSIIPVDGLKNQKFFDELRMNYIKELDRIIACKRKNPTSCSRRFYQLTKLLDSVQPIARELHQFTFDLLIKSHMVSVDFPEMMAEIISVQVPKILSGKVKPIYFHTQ
# Chain of Ratio of Nucleoli Translocation and Cytoplasm, AR (gene 367) (P10275 whole entry, looked up): as above
# Chain of THRA (gene 7067) (P10827 whole entry, looked up, the tested form may be a part): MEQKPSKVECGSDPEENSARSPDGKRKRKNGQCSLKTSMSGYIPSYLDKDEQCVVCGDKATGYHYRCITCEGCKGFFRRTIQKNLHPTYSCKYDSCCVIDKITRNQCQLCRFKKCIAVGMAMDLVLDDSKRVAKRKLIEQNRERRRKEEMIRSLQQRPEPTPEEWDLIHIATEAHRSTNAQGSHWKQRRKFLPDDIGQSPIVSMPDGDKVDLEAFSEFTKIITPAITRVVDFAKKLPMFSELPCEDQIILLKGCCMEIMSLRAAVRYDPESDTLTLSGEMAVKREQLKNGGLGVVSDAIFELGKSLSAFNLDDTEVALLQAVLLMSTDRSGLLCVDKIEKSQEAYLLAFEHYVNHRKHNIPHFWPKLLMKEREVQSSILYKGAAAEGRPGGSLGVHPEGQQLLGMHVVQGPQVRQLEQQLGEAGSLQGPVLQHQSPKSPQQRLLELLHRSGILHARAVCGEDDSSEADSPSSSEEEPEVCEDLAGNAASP
# Chain of Retinoic acid receptor RXR-alpha (Homo sapiens) (P19793 whole entry, looked up, the tested form may be a part): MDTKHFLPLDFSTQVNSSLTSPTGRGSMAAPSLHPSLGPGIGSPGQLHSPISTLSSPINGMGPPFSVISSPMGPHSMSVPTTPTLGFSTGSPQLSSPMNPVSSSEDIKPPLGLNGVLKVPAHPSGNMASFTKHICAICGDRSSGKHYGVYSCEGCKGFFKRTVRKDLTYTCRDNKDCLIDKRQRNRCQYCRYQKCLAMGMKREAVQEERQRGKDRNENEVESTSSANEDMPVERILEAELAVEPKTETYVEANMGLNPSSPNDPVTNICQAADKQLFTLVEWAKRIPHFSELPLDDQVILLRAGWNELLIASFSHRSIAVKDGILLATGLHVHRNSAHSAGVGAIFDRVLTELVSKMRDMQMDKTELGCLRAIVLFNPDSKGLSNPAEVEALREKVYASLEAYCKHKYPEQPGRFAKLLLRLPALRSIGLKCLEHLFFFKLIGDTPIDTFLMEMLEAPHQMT
# Chain of THRB (gene 7068) (P10828 whole entry, looked up, the tested form may be a part): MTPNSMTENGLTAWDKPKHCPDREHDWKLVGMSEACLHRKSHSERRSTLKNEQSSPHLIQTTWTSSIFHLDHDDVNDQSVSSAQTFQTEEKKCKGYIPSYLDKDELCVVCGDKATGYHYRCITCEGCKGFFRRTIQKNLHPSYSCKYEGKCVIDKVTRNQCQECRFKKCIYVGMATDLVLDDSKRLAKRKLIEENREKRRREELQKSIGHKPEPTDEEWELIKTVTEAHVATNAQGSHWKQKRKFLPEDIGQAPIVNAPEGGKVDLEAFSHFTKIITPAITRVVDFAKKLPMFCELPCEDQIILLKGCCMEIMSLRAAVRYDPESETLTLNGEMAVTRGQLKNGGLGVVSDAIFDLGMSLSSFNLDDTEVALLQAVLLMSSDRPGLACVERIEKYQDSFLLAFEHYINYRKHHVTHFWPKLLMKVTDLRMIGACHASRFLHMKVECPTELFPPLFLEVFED
smiles,measurement,setting,value
NS(=O)(=O)C(F)(F)C(F)(F)C(F)(F)C(F)(F)C(F)(F)C(F)(F)F,AC50,DIO1 (gene 1733),44.3 µM (active)
Cc1cccc(C)n1,outcome,[1],inactive
same,outcome,[2],inactive
same,outcome,[3],inactive
same,outcome,[4],inactive
same,outcome,[5],inactive
CCC(Cc1c(I)cc(I)c(N)c1I)C(=O)O (configuration not stated),outcome,[4],inactive
CC(=O)CCC(C)C,outcome,[4],inactive
same,outcome,[5],inactive
CCCCCCCC/C=C\CCCCCCCC(=O)OCC(O)CO (configuration not stated),outcome,[1],inactive
same,outcome,[2],inactive
same,outcome,[6],inactive
same,outcome,[3],inactive
CCCCCCCCCCCCC[N+](C)(C)Cc1ccccc1,AC50,DIO1 (gene 1733),38.7 µM (active)
same,AC50,[1],13.7 µM (active)
same,outcome,[2],inactive
same,AC50,[6],13.7 µM (active)
same,outcome,[3],inactive
same,outcome,[4],inactive
same,outcome,[5],inactive
CN(C)C(C)(C)CO,outcome,[4],inactive
same,outcome,[5],inactive
CN(N=O)C(=O)N[C@@H]1[C@@H](O)[C@H](O)[C@@H](CO)O[C@@H]1O,outcome,[4],inactive
same,outcome,[5],inactive
CCCCCCCCn1sc(Cl)c(Cl)c1=O,AC50,DIO1 (gene 1733),0.411 µM (active)
same,outcome,[4],inactive
same,outcome,[5],inactive
O=C(c1ccccc1)c1ccc(O)cc1O,outcome,[7],inactive
same,outcome,THRA (gene 7067),inactive
same,outcome,THRB (gene 7068),inactive
same,outcome,[8],inactive
same,outcome,[9],inactive
same,outcome,[4],inactive
C=CC(=O)OCC(F)(F)C(F)(F)C(F)(F)C(F)(F)C(F)(F)C(F)(F)C(F)(F)C(F)F,AC50,DIO1 (gene 1733),8.44 µM (active)
CCOC(=O)C1CC(=O)C(=C(O)C2CC2)C(=O)C1 (configuration not stated),outcome,[4],inactive
CCN=c1cc2oc3cc(NCC)c(C)cc3c(-c3ccccc3C(=O)OCC)c-2cc1C,AC50,[2],12.9 µM (active)
same,AC50,[6],0.753 µM (active)
same,AC50,[3],13.6 µM (active)
same,AC50,[4],214 nM (active) and 159 nM (active)
same,outcome,[5],inactive
CCCCC(CC)COC(=O)c1ccc(N(C)C)cc1 (configuration not stated),outcome,[4],inactive
Cc1cnccn1,outcome,[4],inactive
same,outcome,[5],inactive
COCCOCCC[Si](C)(O[Si](C)(C)C)O[Si](C)(C)C,outcome,[1],inactive
same,AC50,[2],88.8 µM (active)
same,outcome,[6],inactive
same,outcome,[3],inactive
CC1CCCCC1,outcome,[1],inactive
same,outcome,[2],inactive
same,outcome,[3],inactive
same,outcome,[4],inactive
same,outcome,[5],inactive
O=S(=O)(O)c1ccc(Cl)cc1,outcome,[4],inactive
Cc1ccc(O)c(-n2nc3ccccc3n2)c1,outcome,[4],inactive
same,outcome,[5],inactive
Brc1ccccn1,outcome,[4],inactive
same,outcome,[5],inactive
